# In PubChem BioAssay AID504904 (The Scripps Research Institute Molecular Screening Center, 2011):
# This is one part of the list. Active and inactive are the calls of the source. Rule as the data show it: active = activation above about 18%; inactive = the rest.
# Target: Mu-type opioid receptor (Homo sapiens) + Delta-type opioid receptor (Homo sapiens) (UniProt P35372+P41143)
# Experiment: agonists of MOR-DOR heterodimerization, confirmation, cell-based, luminescence (AID 504904);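 also: 0% = vehicle-treated cells and 100% = reference agonist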
# Details: cells, luminescence complementation, at 9.3 µM, stronger effect = higher value
# Chain of Mu-type opioid receptor (Homo sapiens) + Delta-type opioid receptor (Homo sapiens) (P35372 whole entry, looked up): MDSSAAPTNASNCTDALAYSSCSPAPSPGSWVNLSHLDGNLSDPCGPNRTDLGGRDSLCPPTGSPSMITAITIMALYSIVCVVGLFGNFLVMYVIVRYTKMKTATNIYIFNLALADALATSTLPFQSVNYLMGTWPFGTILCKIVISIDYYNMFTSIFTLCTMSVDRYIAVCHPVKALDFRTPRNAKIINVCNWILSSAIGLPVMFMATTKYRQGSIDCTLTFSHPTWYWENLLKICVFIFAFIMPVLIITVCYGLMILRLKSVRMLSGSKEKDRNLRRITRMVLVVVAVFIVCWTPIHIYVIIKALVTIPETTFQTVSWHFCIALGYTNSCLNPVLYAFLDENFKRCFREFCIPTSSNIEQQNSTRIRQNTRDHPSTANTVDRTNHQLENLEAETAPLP
# Chain of Mu-type opioid receptor (Homo sapiens) + Delta-type opioid receptor (Homo sapiens) (P41143 whole entry, looked up): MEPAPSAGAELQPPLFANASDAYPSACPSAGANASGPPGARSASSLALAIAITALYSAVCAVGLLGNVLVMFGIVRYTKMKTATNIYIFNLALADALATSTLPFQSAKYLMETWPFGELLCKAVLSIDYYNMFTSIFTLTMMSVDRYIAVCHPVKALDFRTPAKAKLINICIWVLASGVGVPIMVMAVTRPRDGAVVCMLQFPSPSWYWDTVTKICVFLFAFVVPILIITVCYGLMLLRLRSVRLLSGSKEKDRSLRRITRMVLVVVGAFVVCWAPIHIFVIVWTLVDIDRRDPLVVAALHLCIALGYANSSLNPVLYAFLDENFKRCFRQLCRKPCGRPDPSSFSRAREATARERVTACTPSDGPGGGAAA
row,SMILES,activation
1,CC(OC(=O)/C=C/c1ccccc1)C(=O)Nc1ccc(C(N)=O)cc1 (stereo unspecified),-2.09% (inactive)
2,COc1ccccc1C(CNC(=O)c1ccc(C)c(S(=O)(=O)N2CCCCC2)c1)N(C)C (stereo unspecified),3.98% (inactive)
3,Cc1ccc(CNC(=O)CC(NC(=O)c2ccccc2)c2ccccc2)cc1 (stereo unspecified),-2.24% (inactive)
4,Cc1cc(C)cc(C(=O)N(CCc2ccccc2)C2=CC3CCC(C2)N3C)c1 (stereo unspecified),137% (active)
5,C=C(C)COc1ccc(-c2n[nH]c(C)c2-c2ccccc2)c(O)c1,13.3% (inactive)
6,CCOC(=O)C1(CC2CCCCO2)CCN(Cc2nc(-c3cccs3)oc2C)CC1 (stereo unspecified),49.1% (active)
7,CN1CCN(c2ccc([N+](=O)[O-])c(Sc3nc4ccccc4[nH]3)c2)CC1,1.22% (inactive)
8,COc1ccc(C(CNCC(=O)Nc2ccccc2F)N(C)C)cc1 (stereo unspecified),145% (active)
9,COc1ccc(-n2nnnc2-c2nc3ccccc3s2)cc1,3.47% (inactive)
10,CC(c1cccnc1)N(CCN(C)C)C(=O)Nc1ccc(Cl)c(Cl)c1 (stereo unspecified),-0.05% (inactive)
11,Cc1ccc(O)c(NC(=S)NC(=O)COc2ccc(Br)cc2)c1,2.92% (inactive)
12,Clc1ccc(COn2c(-c3ccc(Cl)cc3Cl)nc3ncccc32)cc1,2.83% (inactive)
13,CC1CCCN(CCOCCOc2ccccc2-c2ccccc2)C1 (stereo unspecified),1.28% (inactive)
14,CCC(C(=O)OCC(=O)Nc1ccc(C(=O)Nc2ccc(OC)cc2)cc1)c1ccccc1 (stereo unspecified),4.73% (inactive)
15,O=C1N/C(=C/c2cccs2)C(=O)N1Cc1ccc(F)cc1,35% (active)
16,COc1cc(/C=N/NC(=O)Nc2ccccc2)ccc1OCCOc1ccccc1C,17.1% (inactive)
